Most compounds without a hit are left out; they make up all but 2.9% or so of the library.
CF NFkB block: inhibitors of cystic fibrosis induced NF-kB | 360,000 compounds, 0.86% hits | AID 588850 | KKLEB NF-kB-GFP reporter, PAF-induced, GFP fluorescence overnight | inhibition, % at 5 µM;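 active = at least 50% inhibition at 5 µM, scaled per plate between neutral and stimulator controls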;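 note: PAF is a Pseudomonas aeruginosa culture filtrate used as stimulus; plate controls were PAF-stimulated DMSO wells for no effect and unstimulated DMSO wells for full effect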
EBV LMP1 NFkB: reduces LMP1-driven NF-kappaB luciferase signal; LMP1-induced NF-kappaB luciferase reporter cells, luminescence; 350,000 compounds, 0.69% hits; AID 504558; inhibition, % at 12.5 µM; in the data active = inhibition above about 41%; inconclusive = no clear call, values can overlap the other calls;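 note: 0% = neutral control wells and 100% = reference inhibitor control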
MITF TRPM1 inh: MITF TRPM1 promoter inhibition in SK-MEL-5 cells | AID 488899 | 330,000 compounds, 0.83% hits | inhibition, % at 12.5 µM | SK-MEL-5 TRPM1 promoter luciferase, 24 h;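 active = mean inhibition across replicates of 60% or more, whatever share of single replicates reaches that level; inconclusive = some that reach 60%, reason not given; inactive = mean inhibition across replicates below 60%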
KKLEB cytotox: counter-screen for CF NF-kB inhibitors: cytotoxicity. KKLEB CF airway cells viability, ATPlite luminescence, overnight; active compounds read low; cells stimulated with P. aeruginosa culture filtrate. activity change (cytotoxicity), % at 5 µM. 360,000 compounds, 0.36% hits. AID 602141;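 active = corrected activity change at or below -50% at 5 µM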
Shn3 3UTR inh: inhibitors of Schnurri-3 3'UTR reporter in osteoblasts. AID 588674. 360,000 compounds, 0.52% hits. inhibition, % at 12.5 µM. Clone20 osteoblast Shn3 3'UTR firefly luciferase, 24 h;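 active = mean inhibition of at least 75% with every replicate also reaching 75%; inconclusive = mean inhibition at least 75% but some replicate below; inactive = mean inhibition below 75%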;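 note: 0% = median of neutral control wells and 100% = pilot-screen positive control compound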
Peg3 promoter: reduces Peg3 promoter-driven luciferase expression in HeLa | HeLa PEG-Prom luciferase reporter, luminescence, overnight | inhibition, % at 20 µM | 360,000 compounds, 1.7% hits | AID 588405;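 active = inhibition of at least 50% at 20 µM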
* marks the source's active call; other numbers are inactive results; ? = inconclusive; / = not tested or not shown.

SMILES	CF NFkB block	EBV LMP1 NFkB	MITF TRPM1 inh	KKLEB cytotox	Shn3 3UTR inh	Peg3 promoter
CC(C)C[C@H]1CNC(=S)N1C[C@H]1CCCN1C[C@H](CC(C)C)N1C[C@H](Cc2ccc(O)cc2)N(CCc2ccccc2)C1=S	45.0	/	/	-18.7	-3.2	69.2*
O=C(Cn1ncc(Cl)c(Cl)c1=O)N1CCOCC1	47.7	6.0	97.5*	-10.4	9.5	96.7*
COc1ccc2nc(/C(C#N)=C\c3ccc(Oc4ccc([N+](=O)[O-])cn4)cc3)[nH]c2c1	3.6	2.5	-8.8	-26.3	24.6	81.2*
COc1ccc(Cn2c(SCc3cc(C)ccc3C)nc3cc(OC)c(OC)cc3c2=N)cc1	25.0	?	88.7*	-43.6	95.9*	103.9*
Cc1c(N=C2NC(=O)/C(=C/c3ccc(O)cc3)S2)c(=O)n(-c2ccccc2)n1C	-19.4	-0.1	-9.3	14.8	-0.9	0.4
Fc1ccc(C2CCNCC2COc2ccc3c(c2)OCO3)cc1 (stereo not drawn)	-8.3	-9.0	-9.4	-10.2	8.8	61.4*
CN(CC(=O)NCC1CCCO1)S(=O)(=O)c1ccc(Br)cc1 (stereo not drawn)	28.2	-0.6	-9.0	-4.0	-9.5	12.9
COc1cc(-c2cnc3c(NC=O)cc(-c4ccccc4Cl)cn23)cc(OC)c1OC	30.7	/	/	-20.3	7.3	-0.6
CCC(C)C(CO)NCCCn1cnc2c(OCc3ccccc3)ncnc21 (stereo not drawn)	-23.1	2.8	/	-1.6	-14.2	-18.9
O=C(NCCc1ccccc1)c1nccc2ccccc12	-39.9	1.7	-78.5	13.2	-78.3	-201.3
O=C1OC(C(Cl)(Cl)Cl)Nc2ccccc21 (stereo not drawn)	-3.3	/	/	2.2	-15.7	-4.7
CCCCC1C(=O)N(c2ccccc2)N(c2ccccc2)C1=O	-19.0	10.1	-2.4	-13.2	-10.9	-13.8
COc1ccc(-c2c(-c3cc(OC)cc(OC)c3)sc3ccc(OC)cc23)cc1	-2.1	-10.5	4.1	5.5	13.7	-4.7
O=C(C=Cc1cccc(Cl)c1)c1ccccc1	23.8	1.6	-13.2	5.3	-20.7	101.9*
Cn1c2ccccc2c(=O)c2cc(C#Cc3cccc(N)c3)ccc21	-124.2	52.4*	-80.4	0.0	-94.5	-286.1
Cc1ccc(-c2ccccc2)n1-c1ccc(C(=O)O)cc1	15.9	6.7	-12.3	7.3	-9.4	-8.8
CCOC(=O)c1c(CSc2ccccc2)n(C)c2cc(Br)c(OCC(O)CNC(CO)(CO)CO)cc12 (stereo not drawn)	-3.7	2.3	89.5*	-6.2	0.3	97.2*
NC(Cc1ccc(C(F)(F)F)cc1)c1csc(NC(=O)Nc2ccccc2Oc2ccccc2)n1 (stereo not drawn)	15.0	/	/	-21.6	48.6	97.9*
CCc1ccc(S(=O)(=O)Nc2cc(SCC(=O)O)c(O)c3ccccc23)cc1	63.7*	2.7	46.3	4.5	4.3	-1.5
CCOC(=O)c1c(SCCN2CCCC2)n(-c2ccccc2)c(=S)n(-c2ccccc2)c1=O	-28.9	8.2	95.7*	5.7	?	100.0*
O=C(Nc1nc(-c2nc3ccccc3s2)cs1)c1ccc(S(=O)(=O)N2CCOCC2)cc1	54.8*	-4.1	-12.0	-49.1	9.5	-122.6
Cc1c(NC(=O)CSc2nnc(-c3ccccc3F)o2)c(=O)n(-c2ccccc2)n1C	6.9	-0.6	/	5.0	-32.0	7.1
O=[N+]([O-])c1cccc2c(N3CCCC3)ccnc12	-1.0	-38.4	81.3*	9.3	62.4	-26.6
CCN(Cc1ccccc1)S(=O)(=O)c1ccc(C(=O)N(CCCN(C)C)c2nc3ccc(F)cc3s2)cc1	12.7	-5.1	90.9*	0.8	19.6	2.4
CCc1cc(C(=O)N/N=C/c2ccc(O)cc2O)c2ccccc2n1	-8.2	11.2	68.4*	3.4	93.3*	51.7*
O=C(NCc1ccccc1F)C1CC(=O)N(Cc2ccco2)C1 (stereo not drawn)	-29.4	-4.1	/	-4.2	-9.8	22.6
C=CCNc1nnc(SC2CC(=O)N(c3ccc(OCCC)cc3)C2=O)s1 (stereo not drawn)	0.5	-1.6	-9.0	2.1	5.0	104.3*
CC1=C(C(=O)N(C)C)CC(CC(=O)NC(c2ccccc2)c2ccccc2)C(=O)N1CCCN1CCCC1=O (stereo not drawn)	-20.8	4.1	/	10.1	-6.5	4.6
Cc1csc(N=Nc2ccc(N(C)C)cc2)[n+]1[O-]	-22.0	54.6*	/	-9.9	4.8	18.4
Cc1c2cnn(CC(=O)N3CCOCC3)c(=O)c2c(C)n1Cc1ccc(F)cc1	5.7	/	/	7.4	-3.6	3.8
